Among the data in PubChem BioAssay (NCI) are growth values, retold here.

This is part of a sample that, as a whole, favours compounds with a hit. Of some 83,000 tested, about 20% had one in any assay.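 Single-dose data. Exposure time 48 hours. Values below 10 considered active.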 Values without a mark were called inactive. Active and inactive are the calls of the source.

Holding throughout (assay): NCI-60 one-dose screen, 48 h (100 = growth as untreated, 0 = no growth, -100 = all killed)
For test [1], the system named is HCT-15 colon. The conditions noted are these: 10 µM unless noted.
Test [2] deals with HT29 colon. As to conditions: 10 µM unless noted.
The subject of test [3] is SNB-75 CNS. As to conditions: 10 µM unless noted.
In test [4] the test system is U251 CNS. The conditions noted are these: 10 µM unless noted.
Test [5] relates to PC-3 prostate. As to conditions: 10 µM unless noted.
For test [6], the system named is SK-MEL-5 melanoma. As to conditions: 10 µM unless noted.
The test system of test [7] is UACC-62 melanoma. The conditions noted are these: 10 µM unless noted.
Test [8] concerns LOX IMVI melanoma. The conditions noted are these: 10 µM.
Test [9] relates to SK-MEL-28 melanoma. The conditions noted are these: 10 µM unless noted.
For test [10], the system named is SK-MEL-2 melanoma. The conditions noted are these: 10 µM unless noted.
Test [11] has as its system EKVX NSCLC. As to conditions: 10 µM unless noted.
Test [12] deals with UO-31 renal. The conditions noted are these: 10 µM unless noted.
For test [13], the system named is TK-10 renal. The conditions noted are these: 10 µM unless noted.
Test [14] deals with ACHN renal. The conditions noted are these: 10 µM unless noted.
The subject of test [15] is CAKI-1 renal. As to conditions: 10 µM unless noted.
The test system of test [16] is A498 renal. As to conditions: 10 µM unless noted.
The subject of test [17] is CCRF-CEM leukemia. As to conditions: 10 µM unless noted.
Test [18] deals with MOLT-4 leukemia. The conditions noted are these: 10 µM unless noted.

For `CN(C)c1ccnc(CNCCSC2(c3ccccc3)c3ccccc3C=Cc3ccccc32)c1`, the growth in test [1] is -36.9% (active); in test [2], -46.4% (active); in [3], -10.9% (active); in [4] it was -77.1% (active); in [5], -23.3% (active); in test [6], -99.4% (active). The growth in test [7] is -32.2% (active); in test [8] it was -96.2% (active); in test [9] it was -64.6% (active); in [10], -46.6% (active); in [11], -24.3% (active); in test [12], 13.5%. Further, the growth in test [13] is 0.124% (active); in test [14], 12.8%; in [15] it was 3.63% (active); in test [16], -38.8% (active); in test [17], -2.57% (active); in test [18] it was 7.41% (active).

With `Cc1ccc(C(SCCNCc2cc(N(C)C)ccn2)(c2ccccc2)c2ccccc2)cc1`, the growth was -68.8% (active) in test [1]; -77.2% (active) in test [2]; 8.64% (active) in [3]; -89.3% (active) in test [4]; -43.4% (active) in test [5]; -100% (active) in test [6]. Moreover, the growth was -64.4% (active) in test [7]; -100% (active) in test [8]; -95.3% (active) in test [9]; -36.3% (active) in test [10]; -24.8% (active) in test [11]; 8.42% (active) in test [12]. The growth in [13] is -4.26% (active); in test [14] it was 3.79% (active); in test [15], -10.4% (active); in test [16], -43.8% (active); in [17] it was -3.65% (active); in test [18], 8% (active).

In the case of `Cc1sc(C(NC(=O)OCCn2c([N+](=O)[O-])cnc2C)C(F)(F)Cl)nc1-c1ccc(OC(F)(F)F)cc1` (stereo not given), the growth in test [1] is -92.5% (active); in [2], -83.4% (active); in [3], -32.9% (active); in test [4], -85.7% (active); in [5], -65.1% (active); in [6], -99.5% (active). Moreover, the growth in [7] was -96.1% (active); in test [8], -98.3% (active); in [9], -92.2% (active); in test [10], -90.7% (active); in [11], -98% (active); in test [12], -95.5% (active). Besides, the growth is -91.7% (active) in test [13]; -98.5% (active) in [14]; -76.6% (active) in test [15]; -89.7% (active) in [16]; 2.22% (active) in [18].

Take `CN(C)c1ccnc(CNCCSC2(c3ccc(C(F)(F)F)cc3)c3ccccc3C=Cc3ccccc32)c1`: the growth in test [1] is -90.6% (active); in test [2], -61.7% (active); in test [3] it was -6.52% (active); in test [4], -77% (active); in [5], -3.49% (active); in test [6] it was -97.1% (active). Moreover, the growth was 2.63% (active) in test [7]; -92% (active) in test [8]; -67.4% (active) in [9]; -41.1% (active) in [10]; -23.9% (active) in test [11]; 17.6% in test [12]. For the same compound, the growth is 12.4% in [13]; 13.2% in [14]; 6.81% (active) in [15]; 21.6% in test [16]; 0.384% (active) in [17]; 16.1% in test [18].

For the compound `Cc1cc(=O)oc2cc(OCCCOc3ccc(/C=C/C(=O)Nc4ccccc4N)cc3)ccc12`, the growth is 38% in [1]; 37.4% in [2]; 36.2% in test [3]; 32.2% in test [4]; 32% in test [5]; -91.2% (active) in test [6]. Moreover, the growth in test [7] was 21%; in [8] it was -76.5% (active); in [9] it was 32%; in [10], 48.7%; in test [11], 31.2%; in test [12], -22.9% (active). Also, the growth is 49.8% in test [13]; 34.6% in test [14]; 29.6% in test [15]; 11.2% in test [16]; 9.74% (active) in test [17]; 12.5% in test [18].

For the compound `CCCSc1nc(NCCc2c[nH]c3ccccc23)c(C#N)c(-c2ccc(F)cc2)n1`, the growth in test [1] was 18.8%; in [2] it was 15.6%; in test [3], 85.7%; in test [4], 28.2%; in [5], 23.8%; in [6] it was 13.1%. Moreover, the growth is 54.6% in [7]; 21.1% in test [8]; 63.3% in test [9]; 92% in test [10]; 50.8% in [11]; 68.7% in test [12]. Also, the growth was 91.6% in test [13]; 59.2% in [14]; 52.3% in test [15]; 33.6% in [17]; 42.5% in test [18].

For `COc1ccc(-c2ccnc(SCc3cc4cc(Cl)ccc4[nH]c3=O)n2)cc1`, the growth in test [1] is 80.8%; in test [2] it was 84.7%; in [3] it was -7.9% (active); in test [4], 0.922% (active); in [5], 29.6%; in test [6] it was 37.4%. The growth is 42.5% in [7]; 80.9% in test [8]; 64.3% in test [9]; 99% in test [10]; 57.1% in test [11]; 79.1% in [12]. For the same compound, the growth in test [13] was 19.5%; in test [14], 55%; in test [15], 26.2%; in [16], 41.6%; in test [17], 79.1%; in test [18] it was 93.6%.

Consider `CCCCSc1nc(NCCc2c[nH]c3ccccc23)c(C#N)c(-c2ccc(F)cc2)n1`, for which the growth in test [1] is 28.8%; in test [2], 25.4%; in test [3], 74.2%; in test [4] it was 45.6%; in test [5], 28.5%; in test [6], 37.6%. In addition, the growth in [7] was 61.4%; in test [8], 36.1%; in test [9] it was 81.4%; in test [10], 72%; in test [11] it was 40.9%; in test [12], 56.3%. In addition, the growth in [13] is 107%; in test [14] it was 71.9%; in [15], 48.2%; in test [16], 103%; in test [17], 36.5%; in test [18] it was 36.5%.

For the compound `COc1ccc(-c2nc3ccc(C(=O)NN4C(=O)c5ccc([N+](=O)[O-])cc5C4=O)cc3[nH]2)cc1`, the growth was 95.9% in test [1]; 87.1% in [2]; 83.3% in test [3]; 97% in test [4]; 90.5% in [5]; 83.1% in test [6]. For the same compound, the growth in test [7] is 80.2%; in [8] it was 87.1%; in [9], 95.6%; in test [10], 101%; in [11] it was 90.7%; in test [12] it was 88.6%. The growth is 101% in test [13]; 98.4% in test [14]; 92.6% in [15]; 103% in test [16]; 83.3% in [17]; 98.7% in test [18].
